A word on the Inhibition: it is the relative decrease from the control value, in per cent.

In all, about 21,000 compounds went through this assay and fewer than 10 showed an effect of 50% or more. Only a sample is shown. Results with a measured potency or affinity are listed apart.

These results are taken from ChEMBL document CHEMBL4513160, “CO-ADD screening of MMV (CH) - Small Polar Library”.

This assay has as its system Acinetobacter baumannii. The following applies: Concentration 300 ug.mL-1; ASSAY_TEST Inhibition of Bacterial Growth; detection method Absorption (OD600); MEDIA CAMHB; plate type 384well; NBS; CORNING #3640; time 18 hr.
On to `CN(C)c1cc(CN)ccn1`, for which the Inhibition was 11.49%.
Then `CCn1nc(C)cc1C(=O)NCCCc1cccnc1`, with 7.13%.
Consider `O=C1CC(C(=O)N2CCCC3(CCCCC3)C2)CCN1` (configuration not stated), for which the Inhibition is listed as 7.27%.
Then `CCN(C)CCNC(=O)c1ccncc1I`, with 5.97%; and `O=C(c1ccco1)N1C[C@H](O)[C@@H](N2CCCCC2)C1`, with 9.48%.
Then `CNC(=O)c1cnc(OCC(F)(F)F)c(Cl)c1`, with 1.45%; and `CC(=O)N(C1CC1)C(C)c1ccccn1` (configuration not stated), with 3.11%.
For `O=C1NCCCCC1NS(=O)(=O)N1CCOCC1` (configuration not stated) the value was 3.3%; for `CCn1cc(NC(=O)C(C)n2cccn2)cn1` (configuration not stated), 0.68%; for `CN(c1cccc(C(N)=O)c1)S(=O)(=O)c1ccccc1`, 7.68%.
In the case of `COc1cccc(NC(=O)NCC2CCN(C)CC2)c1`, the Inhibition was 9.08%.
For `Cc1cnccc1CN` the value was 5.52%; for `CN(Cc1nc(-c2ccc(F)cc2)cs1)CC(O)CO` (configuration not stated), 8.94%.
On to `CC(C)CN1CC(CN)OC1=O` (configuration not stated), for which the Inhibition is listed as 2.13%.
In the case of `O=C(CCN1CCc2[nH]cnc2C1)NCc1cccs1`, the Inhibition was -3.55%.
Regarding `CCNS(=O)(=O)C1CCN(Cc2cc(F)cc(F)c2)C1` (configuration not stated), the Inhibition is listed as -0.23%.
Then `C1CC(C2CCOC2)CCN1` (configuration not stated), with 9.96%; and `CCS(=O)(=O)CCN(C)CCOc1cccc(C#N)c1`, with 3.26%.
For `CC(N)c1nc2ccccc2n1C` (configuration not stated) the value was -1.51%; for `CCC(=O)NCCc1noc(COC)n1`, 8.83%; for `CCOc1cccc(C(C)NC(=O)CNC(C)=O)c1` (configuration not stated), 8.25%.
Then `CCC(=O)N1CCN(C(=O)CC2CCCCC2)CC1`, with 6.05%; and `CC1Cc2ccccc2N1CCN` (configuration not stated), with 14.26%; and `O=C1Nc2ccccc2C1C1CCNCC1` (configuration not stated), with 10.09%.
For `Cc1cc(C)cc(OCC(=O)N2CCN[C@H](C)C2)c1`, the Inhibition was 8.4%.
Then `CC1=C(c2ccco2)CN(CC(N)=O)CC1`, with 3.95%; and `O=C(Nc1cncc(Br)c1Cl)N1CCC(O)C1` (configuration not stated), with -0.64%.
For `NCc1cccc(N2CC=CC2)c1` the value was 6.5%; for `O=C(CCN1CCOCC1)Nc1cccc(Cl)c1`, 5.94%.
Consider `O=C(Cn1ccnc1)Nc1ccc(OC(F)F)cc1`, for which the Inhibition is listed as 8%.
`CNC(=O)CSc1nnc(C2CC2)n1C`: the Inhibition came to 5.97%.
For `CC(=O)c1c(C)[nH]c(C(=O)OCC(=O)N(C)C)c1C`, the Inhibition came out at 5.39%.
For `NCc1ccc(-c2ccccc2)o1` the value was 16.01%.
Then `CC(C)CCNC(=O)Nc1c[nH]c(=O)[nH]c1=O`, with 6.3%; and `CCCNC(=O)Cn1ccnc1SC`, with 10.93%; and `CNC(=O)c1cccc(CN)n1`, with 9.63%.
As to `CN(C)[C@H]1CN(C(=O)c2ccncc2)C[C@@H]1C1CC1`, the Inhibition is reported as 10.19%.
For `CCn1cnnc1CC1CCCNC1` (configuration not stated) the value was 9.33%; for `Cc1ccc(OC2CCN(C(=O)[C@@H](C)N)CC2)cc1`, 3.78%.
Then `CN[C@@H](C)C(=O)N1CC(Oc2ccccc2OC)C1`, with -2.39%; and `CC(C)NC(=O)C(C)N` (configuration not stated), with 9.53%.
For `NC(c1ccc(Cl)cc1)c1ncon1` (configuration not stated) the value was 6.75%; for `O=C(Cn1ccc(=O)[nH]c1=O)NCc1cccnc1`, 6.41%.
Turning to `CCOc1cc(C)ccc1CN`, the Inhibition amounted to 7.86%.
Then `c1ncn(-c2ccc(NCC3CCOCC3)cc2)n1`, with 5.37%; and `Cc1nn(C)c2nc(NCCC(=O)N3CCCC3)sc12`, with 3.37%.
In the case of `CNC(=O)[C@H]1CC[C@H](CNC(=O)c2cn[nH]c2)CC1`, the Inhibition came out at 6.17%.
Then `CC(C)C(=O)N1CCC(N)C1` (configuration not stated), with 3.38%; and `Cc1nc(CN(C)C(=O)NCc2ccccc2)no1`, with 6.9%.
Then `CC(C)(C)OC(=O)N1CC(O)C1`, with 5.37%.
For the molecule `COC(=O)c1ccc(NC(=O)N2CCOC(C)C2)cc1` (configuration not stated), the Inhibition is given as 6.27%.
Then `CSc1ccc(OCCN(C)CC(N)=O)cc1`, with 7.33%; and `CCOC(=O)c1csc(CNC(=O)c2ccc(C)o2)n1`, with 0.25%.
Then `CN(CCN1CCCC1=O)C(=O)c1ccc(Br)cc1O`, with 1.38%; and `CN[C@@H](CC(C)C)C(=O)NCCCc1csc(N)n1`, with -8.08%.
For `COCC(=O)N1CCN(Cc2csc(C)n2)CC1` the value was 2.61%; for `CCC(NC(=O)C1CC1)(C(N)=O)C(C)C` (configuration not stated), 2.37%; for `Cc1cccc(NC(=O)C2COCCO2)c1` (configuration not stated), 1.93%.
In the case of `CC(=O)N1CCCC(C(=O)NCCc2nnc(C)s2)C1` (configuration not stated), the Inhibition came out at 6.35%.
Then `O=C(OCCC1CCCO1)c1ccncc1` (configuration not stated), with -0.58%.
On to `O=C(CCC(F)(F)F)N[C@H]1CCCNC1`, for which the Inhibition is reported as 10.33%.
Then `CC(=O)N(C)CC(=O)Nc1ccccc1N1CCCC1`, with 8.57%.
In the case of `CN(C)c1nccc(N(C)CCn2cccn2)n1`, the Inhibition is recorded as 7.7%.
For `CCN(C(=O)c1ccc(-c2ccco2)[nH]c1=O)C1CC1` the value was 3.27%.
Then `COCC(=O)Nc1ccc(OCc2ccccn2)cc1`, with 4.72%; and `COc1ccc(OCCN2CCNCC2)cc1`, with 8.28%; and `CC(=O)NC(C(=O)N1CCSCC1)C(C)C` (configuration not stated), with 3.97%.
